# Measured values reported in PubChem BioAssay AID489043 (National Center for Advancing Translational Sciences (NCATS), 2010).
# Results filed as inconclusive are left out. The source made the active and inactive calls. The call rests on the fitted dose curve; in most records, active means well fitted activation curve with a large enough effect; inconclusive means small, poorly fitted or top-dose-only effect; inactive means flat fitted curve, though single readings scatter.
# Molecular target: Relaxin receptor 2 (Homo sapiens) (UniProt Q8WXD0)
# Assay: qHTS Assay for Agonists of the Relaxin Receptor RXFP1: RXFP2 Hit Validation; further: nearly all actives have a fitted effect of over 65% in size;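 on activation: 0% = buffer only basal cAMP and 100% = 29 nM porcine relaxin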
# Settings: HEK293 RXFP2 cAMP TR-FRET, 30 min; series mostly up to 115 µM; activation: at the top concentration
# How it was run: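 Concentration-response EC50s (Hill equation) come from a cAMP TR-FRET assay in HEK293 RXFP2 cells, compound for 30 min at 37C with PDE4 inhibitor.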
# Potency means the concentration at half of the fitted maximal effect.
# Sequence of Relaxin receptor 2 (Homo sapiens) (Q8WXD0 whole entry, looked up): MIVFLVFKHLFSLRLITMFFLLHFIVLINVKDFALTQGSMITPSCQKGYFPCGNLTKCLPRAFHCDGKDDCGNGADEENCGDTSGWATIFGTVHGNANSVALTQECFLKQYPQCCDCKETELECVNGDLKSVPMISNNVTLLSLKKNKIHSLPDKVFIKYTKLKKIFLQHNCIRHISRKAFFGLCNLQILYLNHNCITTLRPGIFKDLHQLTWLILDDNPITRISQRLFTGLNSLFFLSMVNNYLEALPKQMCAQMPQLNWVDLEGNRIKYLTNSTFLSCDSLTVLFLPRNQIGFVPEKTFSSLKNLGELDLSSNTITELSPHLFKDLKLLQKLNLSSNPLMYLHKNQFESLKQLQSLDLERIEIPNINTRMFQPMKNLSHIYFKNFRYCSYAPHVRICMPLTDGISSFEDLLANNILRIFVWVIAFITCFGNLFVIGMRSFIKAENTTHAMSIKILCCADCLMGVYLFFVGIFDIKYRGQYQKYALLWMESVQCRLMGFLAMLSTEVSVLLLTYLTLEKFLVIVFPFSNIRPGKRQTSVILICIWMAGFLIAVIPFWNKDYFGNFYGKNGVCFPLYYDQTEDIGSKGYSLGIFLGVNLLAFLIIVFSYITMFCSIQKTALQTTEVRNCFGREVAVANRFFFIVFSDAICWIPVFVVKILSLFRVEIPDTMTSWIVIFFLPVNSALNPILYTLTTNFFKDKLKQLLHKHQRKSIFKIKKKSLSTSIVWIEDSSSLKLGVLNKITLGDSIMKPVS
Compound,activation,Potency
COc1ccc(/C=C2/SC(=O)N(CCC(=O)Nc3ccc(C)cc3)C2=O)cc1OC,-63.1% (inactive),
Cc1ccc(C(=O)Nc2ccccc2C(=O)NCc2ccco2)cc1,0.29% [at 125 µM] (inactive),
Cc1ccccc1NC(=O)CNc1ccccc1C(=O)NCc1ccco1,2.32% [at 125 µM] (inactive),
CCN(CC)S(=O)(=O)c1cccc(N=Nc2c(O)c3ccccc3oc2=O)c1,,34.6 µM (active)
Cc1ccc(C(=O)Nc2cccc(C(F)(F)F)c2)cc1NC(=O)c1cnnc2ccccc12,5.25% (inactive),
O=C(Nc1ccccc1C(=O)Nc1ccc(F)cc1)c1ccco1,3.88% [at 125 µM] (inactive),
O=C(Nc1ccccc1C(=O)N1CCN(c2ccccc2)CC1)c1ccco1,-2.96% [at 125 µM] (inactive),
Cc1ccc(CN(C)C(=O)c2ccccc2NC(=O)c2ccccc2)o1,-1.29% [at 125 µM] (inactive),
CC1(C)Cc2nc3sc4c(SCC(=O)NC(c5ccccc5)c5ccccc5)ncnc4c3cc2CO1,,6.15 µM (active)
O=C1CN(c2nc3ccccc3n3cnnc23)CC(=O)N1CCc1ccccc1,9.22% [at 44.7 µM] (inactive),
O=C(CCc1nnc2ccc(NCCCN3CCCC3=O)nn12)NCc1ccccc1Cl,8.46% (inactive),
Cc1ccnc(NS(=O)(=O)c2ccc(N3C(=O)c4ccccc4C3=O)cc2)n1,,18.8 µM (active)
CC(C)n1cnc2c(N(C)c3cccc(Cl)c3)nc(N(CCO)CCO)nc21,-4.45% (inactive),
O=C(Nc1ccccc1C(=O)NC1CCCCC1)c1ccco1,15.2% [at 125 µM] (inactive),
CCc1nn(CC(=O)NCCCN2CCOCC2)c(=O)c2cc3sccc3n12,22.1% (inactive),
CCn1c(=O)c2cc(C(=O)Nc3cccc(C(C)=O)c3)sc2c2ccccc21,13.5% (inactive),
